Assay results as given in PubChem BioAssay (NCI).
About 83,000 compounds went through this panel and 20% of them were active in at least one assay; those are over-represented in the sample as a whole.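 Single-dose data. Exposure time 48 hours. Values below 10 considered active.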 The source made the active and inactive calls.

Columns and labels:
Assay in all cases: NCI-60 one-dose screen, 48 h (100 = growth as untreated, 0 = no growth, -100 = all killed)
Details in all cases: 10 µM unless noted
NCI-H23 lung = test system: NCI-H23 lung
NCI-H226 lung = test system: NCI-H226 lung
NCI-H322M lung = test system: NCI-H322M lung
HOP-62 NSCLC = test system: HOP-62 NSCLC
NCI-H460 lung = test system: NCI-H460 lung
HOP-92 NSCLC = test system: HOP-92 NSCLC
A549/ATCC NSCLC = test system: A549/ATCC NSCLC
786-0 renal = test system: 786-0 renal
COLO 205 colon = test system: COLO 205 colon

Measured: growth

Cc1ccc(NC(=O)c2sc3nc4c(cc3c2N)C(=O)CCC4)cc1
inactive: NCI-H23 lung 64.9% | NCI-H226 lung 83.7% | NCI-H322M lung 55.8% | HOP-62 NSCLC 114% | NCI-H460 lung 29% | HOP-92 NSCLC 48.1% | A549/ATCC NSCLC 37% | 786-0 renal 94.5% | COLO 205 colon 23.9%

Cc1sc2nc(NCCc3cccs3)[nH]c(=O)c2c1C
inactive: NCI-H23 lung 98.5% | NCI-H226 lung 83.2% | NCI-H322M lung 104% | HOP-62 NSCLC 68.4% | NCI-H460 lung 95.7% | HOP-92 NSCLC 93.3% | A549/ATCC NSCLC 58.7% | 786-0 renal 81.6% | COLO 205 colon 91%

COc1cccc(C=Nc2cc(C(C)C)c(O)cc2C)c1O
inactive: NCI-H23 lung 95.2% | NCI-H226 lung 93% | NCI-H322M lung 95.3% | HOP-62 NSCLC 95% | NCI-H460 lung 107% | HOP-92 NSCLC 82.3% | A549/ATCC NSCLC 109% | 786-0 renal 106% | COLO 205 colon 98.6%

FCc1ncc(-c2ccc(C(F)(F)F)cc2)c(NC2CCCCCC2)n1
active: NCI-H460 lung -28.9% [100 µM] | HOP-92 NSCLC -31.7% [100 µM] | A549/ATCC NSCLC 7.62% [100 µM] | 786-0 renal -13.7% [100 µM] | COLO 205 colon -21% [100 µM]
inactive: NCI-H23 lung 10.9% [100 µM] | NCI-H226 lung 34.4% [100 µM] | NCI-H322M lung 36.3% [100 µM] | HOP-62 NSCLC 31.2% [100 µM]

COc1cc(/C=C/c2cc(/C=C/c3ccc(O)c(OC)c3)n(C(=O)c3ccc(Cl)cc3)n2)ccc1O
inactive: NCI-H23 lung 21.8% | NCI-H226 lung 48.4% | NCI-H322M lung 28.5% | HOP-62 NSCLC 20.3% | A549/ATCC NSCLC 12.4% | 786-0 renal 19.5% | COLO 205 colon 98.7%
active: NCI-H460 lung 4.86% | HOP-92 NSCLC -2.95%

CSc1nc2nc3c(nc2c(=O)n1C)C(=O)c1ccccc1C3=O
active: NCI-H23 lung -26.4% | NCI-H226 lung -55.6% | NCI-H322M lung -89.8% | HOP-62 NSCLC -97.9% | NCI-H460 lung -62% | HOP-92 NSCLC -40% | A549/ATCC NSCLC -67.3% | 786-0 renal -50.5% | COLO 205 colon -86.2%

COc1cc(/C=C\C(C)=N\Nc2ccccc2)ccc1O
inactive: NCI-H23 lung 91.2% | NCI-H226 lung 109% | NCI-H322M lung 128% | HOP-62 NSCLC 67.5% | NCI-H460 lung 111% | HOP-92 NSCLC 100% | A549/ATCC NSCLC 80.7% | 786-0 renal 97.4% | COLO 205 colon 111%

COc1cccc(/C=C2\Cc3ccccc3C2=O)c1
inactive: NCI-H23 lung 106% | NCI-H226 lung 107% | NCI-H322M lung 110% | HOP-62 NSCLC 96.4% | NCI-H460 lung 105% | HOP-92 NSCLC 85.7% | A549/ATCC NSCLC 87% | 786-0 renal 101% | COLO 205 colon 115%

Cc1nn(-c2ccccc2)c2nc(N)c(C3=NCCO3)nc12
inactive: NCI-H23 lung 96.9% | NCI-H226 lung 93.6% | NCI-H322M lung 89.5% | HOP-62 NSCLC 81.2% | NCI-H460 lung 97.7% | HOP-92 NSCLC 43.6% | A549/ATCC NSCLC 86.5% | 786-0 renal 99.7% | COLO 205 colon 94.1%

N#Cc1c(-c2ccccc2)cc(-c2ccccc2)n(CCCCCCC(=O)O)c1=O
inactive: NCI-H23 lung 96.7% | NCI-H226 lung 93.1% | NCI-H322M lung 96.5% | HOP-62 NSCLC 94.4% | NCI-H460 lung 102% | HOP-92 NSCLC 125% | A549/ATCC NSCLC 102% | 786-0 renal 105% | COLO 205 colon 111%

COc1ccc(/C=C2\CCc3ccccc3C2=O)cc1
inactive: NCI-H23 lung 90.3% | NCI-H226 lung 103% | NCI-H322M lung 98.1% | HOP-62 NSCLC 85.8% | NCI-H460 lung 102% | HOP-92 NSCLC 84.2% | A549/ATCC NSCLC 77.4% | 786-0 renal 91.5% | COLO 205 colon 106%

c1ccc2c(-c3nc4ccccc4[nH]3)cccc2c1
inactive: NCI-H23 lung 44.2% | NCI-H226 lung 79% | NCI-H322M lung 64.5% | HOP-62 NSCLC 43% | NCI-H460 lung 15.5% | HOP-92 NSCLC 53.3% | A549/ATCC NSCLC 38.6% | 786-0 renal 55.5% | COLO 205 colon 24.6%

COc1cc(/C=C/C(=O)c2c(C)n([O-])c3ccccc3[n+]2=O)cc(OC)c1OC
active: HOP-92 NSCLC -0.517%
inactive: NCI-H23 lung 54.9% | NCI-H226 lung 86.5% | NCI-H322M lung 49% | HOP-62 NSCLC 105% | NCI-H460 lung 20.6% | A549/ATCC NSCLC 51.4% | 786-0 renal 65.9% | COLO 205 colon 55.9%

NC(=N\N=C/Cc1ccccc1)/C(N)=N\N=C\Cc1ccccc1
inactive: NCI-H23 lung 104% | NCI-H226 lung 104% | NCI-H322M lung 117% | HOP-62 NSCLC 113% | NCI-H460 lung 112% | HOP-92 NSCLC 109% | A549/ATCC NSCLC 101% | 786-0 renal 112% | COLO 205 colon 117%

Cc1ccccc1NC(=O)N/C(N)=N/c1nc2ccccc2s1
active: COLO 205 colon 6.68%
inactive: NCI-H23 lung 31.8% | NCI-H226 lung 21% | NCI-H322M lung 39.2% | HOP-62 NSCLC 40.7% | NCI-H460 lung 11.7% | HOP-92 NSCLC 126% | A549/ATCC NSCLC 22.7% | 786-0 renal 30.7%

C[C@@H]1[C@H]2[C@H](C=C3[C@@H]4CC[C@H]5Cc6nc7c(nc6C[C@]5(C)[C@H]4C[C@@H](O)[C@@]32C)C[C@@H]2CC[C@H]3C4=C[C@@H]5O[C@@]6(CC[C@](C)(CO)O6)[C@@H](C)[C@@]5(O)[C@@]4(C)[C@H](O)C[C@@H]3[C@@]2(C)C7)O[C@]12CCC(C)(C)O2
active: HOP-62 NSCLC -24.5% | NCI-H460 lung 0.313% | HOP-92 NSCLC -4.69% | 786-0 renal -25.3% | COLO 205 colon -39.3%
inactive: NCI-H23 lung 33.6% | NCI-H226 lung 20.7% | NCI-H322M lung 27.8% | A549/ATCC NSCLC 12.8%

O=c1sc2ncnc3ncn1c32
inactive: NCI-H23 lung 66.1% | NCI-H226 lung 61.4% | NCI-H322M lung 77.9% | HOP-62 NSCLC 41.8% | NCI-H460 lung 85.7% | HOP-92 NSCLC 50% | A549/ATCC NSCLC 104% | 786-0 renal 34.6% | COLO 205 colon 83.5%

CCCCCCCCCCOC(C)=O
inactive: NCI-H23 lung 113% | NCI-H226 lung 98.6% | NCI-H322M lung 107% | HOP-62 NSCLC 108% | NCI-H460 lung 110% | HOP-92 NSCLC 89.3% | A549/ATCC NSCLC 106% | 786-0 renal 114% | COLO 205 colon 116%

CCCCCc1c(C)[nH]c(/C=C2\N=C(c3ccc[nH]3)C=C2OCc2ccccc2)c1C
active: NCI-H23 lung -67.3% [100 µM] | NCI-H226 lung -42.5% [100 µM] | NCI-H322M lung -94.6% [100 µM] | HOP-62 NSCLC -91.9% [100 µM] | NCI-H460 lung -40.4% [100 µM] | HOP-92 NSCLC -77.6% [100 µM] | A549/ATCC NSCLC -70% [100 µM] | 786-0 renal -75.7% [100 µM] | COLO 205 colon -84% [100 µM]

COc1ccc(NC(=O)[C@@H]2C[C@H]2c2ccccc2)c(C(N)=O)c1
inactive: NCI-H23 lung 91.3% | NCI-H226 lung 101% | NCI-H322M lung 94.2% | HOP-62 NSCLC 100% | NCI-H460 lung 101% | HOP-92 NSCLC 94.6% | A549/ATCC NSCLC 97.5% | 786-0 renal 106% | COLO 205 colon 106%

Cc1sc2nc(NCc3ccccc3)[nH]c(=O)c2c1C
inactive: NCI-H23 lung 75.2% | NCI-H226 lung 82.1% | NCI-H322M lung 91.3% | HOP-62 NSCLC 39.2% | NCI-H460 lung 26.6% | HOP-92 NSCLC 69.4% | A549/ATCC NSCLC 33.6% | 786-0 renal 67.2% | COLO 205 colon 34.7%

c1ccc(Nc2ccc(Nc3nc(-c4ccccc4)nc4ccccc34)cc2)cc1
inactive: NCI-H23 lung 86.9% | NCI-H226 lung 81.2% | NCI-H322M lung 90.5% | HOP-62 NSCLC 79.8% | NCI-H460 lung 83.4% | HOP-92 NSCLC 134% | A549/ATCC NSCLC 63.2% | 786-0 renal 65.7% | COLO 205 colon 78.5%

CCN(CC)c1ccc(C(=C2C=CC(=[N+](CC)Cc3cccc(S(=O)(=O)O)c3)C=C2)c2ccc(N(CC)Cc3cccc(S(=O)(=O)O)c3)cc2)cc1
active: HOP-62 NSCLC 1.01% | A549/ATCC NSCLC -4.01%
inactive: NCI-H23 lung 45.2% | NCI-H226 lung 71.3% | NCI-H322M lung 58.3% | NCI-H460 lung 49.1% | HOP-92 NSCLC 66.3% | 786-0 renal 55.9% | COLO 205 colon 14%

COc1cc(C2CC(C3C(=O)N(C)C(=O)N(C)C3=O)=NN2C=O)cc(OC)c1OC (stereo unspecified)
inactive: NCI-H23 lung 97.3% | NCI-H226 lung 95.8% | NCI-H322M lung 91.2% | HOP-62 NSCLC 73.5% | NCI-H460 lung 99.9% | HOP-92 NSCLC 105% | A549/ATCC NSCLC 75.1% | 786-0 renal 108% | COLO 205 colon 98.7%

O=C1NC(=O)/C(=C/c2ccc(Cl)cc2Cl)N1
inactive: NCI-H23 lung 91.2% | NCI-H226 lung 99.4% | NCI-H322M lung 104% | HOP-62 NSCLC 99.1% | NCI-H460 lung 109% | HOP-92 NSCLC 81.2% | A549/ATCC NSCLC 101% | 786-0 renal 109% | COLO 205 colon 100%

c1ccc(-c2oc(-c3ccccc3)c3ccccc23)cc1
inactive: NCI-H23 lung 99.2% | NCI-H226 lung 104% | NCI-H322M lung 118% | HOP-62 NSCLC 98.2% | NCI-H460 lung 102% | HOP-92 NSCLC 78.7% | A549/ATCC NSCLC 99% | 786-0 renal 101% | COLO 205 colon 105%

COc1cnc2c(c1)C(=O)c1c-2n(CCCn2ccnc2)c(=O)c2cc(F)ccc12
active: NCI-H23 lung -36.7% | NCI-H226 lung -67.9% | NCI-H322M lung -1.28% | HOP-62 NSCLC -29.8% | NCI-H460 lung -62.9% | HOP-92 NSCLC -15.9% | A549/ATCC NSCLC -20.8% | 786-0 renal -62.6% | COLO 205 colon -34%

Cc1cc2c(cc1C)[n+](Cc1ccc3ccccc3c1)cn2Cc1ccc2ccccc2c1
active: NCI-H23 lung -71.8% | NCI-H226 lung -25.5% | NCI-H322M lung -8.28% | NCI-H460 lung -76.8% | HOP-92 NSCLC -80.8% | A549/ATCC NSCLC -71.3% | 786-0 renal -88.9% | COLO 205 colon -67.8%
